Compounds without any hit were thinned out: in the full panel of roughly 83,000, 20% have a hit.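 48-hour exposure, single concentration, 96-well plates; percent growth endpoint where 0 means no net growth. Active: below 10.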 Values without a mark were called inactive. Calls of active or inactive are those of the source.

Results on 9 compounds are retold here after PubChem BioAssay (NCI).

Some test systems named below: SR leukemia; RPMI-8226 leukemia; OVCAR-8 ovarian; OVCAR-5 ovarian; OVCAR-4 ovarian; SK-OV-3 ovarian; IGROV1 ovarian; OVCAR-3 ovarian; NCI/ADR-RES ovarian; T-47D breast; BT-549 breast; MDA-MB-435 melanoma; SW-620 colon; MCF7 breast; HCT-116 colon; HCC-2998 colon; KM12 colon; HS 578T breast.
Holding throughout (experiment): NCI-60 one-dose screen, 48 h (100 = growth as untreated, 0 = no growth, -100 = all killed)
Common to all, as to details: 10 µM unless noted

As for `Cn1c2ccccc2c2ccccc21`, the growth with SR leukemia is 87.6%; with RPMI-8226 leukemia, 94.3%; in the assay with OVCAR-8 ovarian, 98.3%; in the assay with OVCAR-5 ovarian it was 107%; with OVCAR-4 ovarian, 105%; in the assay on SK-OV-3 ovarian, 102%. Besides, the growth is 102% in the assay with IGROV1 ovarian; 107% in the assay on OVCAR-3 ovarian; 101% in the assay with NCI/ADR-RES ovarian; 90% with T-47D breast; 106% with BT-549 breast; 103% in the assay on MDA-MB-435 melanoma. Besides, the growth is 106% in the assay with SW-620 colon; 106% with MCF7 breast; 107% with HCT-116 colon; 110% with HCC-2998 colon; 101% with KM12 colon.
For `CCCCCCNc1nc(N2CCOCC2)c2[nH]c(NCCCCCC)nc2n1`, the growth in the assay with SR leukemia was -29.2% (active); with RPMI-8226 leukemia it was -44.4% (active); with OVCAR-8 ovarian, -67.7% (active); in the assay on OVCAR-5 ovarian, -92% (active); with OVCAR-4 ovarian it was -88.9% (active); in the assay on SK-OV-3 ovarian, -97.1% (active). Also, the growth with IGROV1 ovarian was -55.4% (active); with OVCAR-3 ovarian, -98.1% (active); in the assay on NCI/ADR-RES ovarian it was -98% (active); in the assay with T-47D breast, -70.4% (active); in the assay on MDA-MB-435 melanoma it was -58.6% (active); in the assay on MCF7 breast it was -88.4% (active). The growth in the assay with HCT-116 colon is -100% (active); in the assay with HCC-2998 colon, -100% (active); with KM12 colon, -89.9% (active).
For the compound `CCCCCCN(CCCCCC)CCC(=O)Nc1ccc(S(=O)(=O)c2ccc(NC(=O)CCN(CCCCCC)CCCCCC)cc2)cc1`, the growth with SR leukemia is 7.85% (active); in the assay with RPMI-8226 leukemia, 60.7%; with OVCAR-8 ovarian it was 90.8%; in the assay on OVCAR-5 ovarian it was 82.9%; in the assay on OVCAR-4 ovarian it was 77.6%; in the assay with SK-OV-3 ovarian, 84.2%. Also, the growth is 84.3% in the assay with IGROV1 ovarian; 80.7% with OVCAR-3 ovarian; 83.8% in the assay with NCI/ADR-RES ovarian; 60% in the assay with T-47D breast; 87.5% in the assay on BT-549 breast; 90.5% in the assay on MDA-MB-435 melanoma. Also, the growth in the assay with SW-620 colon was 84.6%; in the assay with MCF7 breast, 68.7%; in the assay with HCT-116 colon, 61.2%; in the assay on HCC-2998 colon, 32.5%; in the assay with KM12 colon, 89.5%.
Take `CCS(=O)(=O)N[C@@H]1O[C@H](COC(C)=O)C(OC(C)=O)[C@H](OC(C)=O)C1OC(C)=O` (stereo partly specified): the growth with SR leukemia is 104%; in the assay with RPMI-8226 leukemia, 105%; with OVCAR-8 ovarian, 98.6%; with OVCAR-5 ovarian, 98.8%; with OVCAR-4 ovarian, 102%; with SK-OV-3 ovarian, 97.3%. Moreover, the growth in the assay on IGROV1 ovarian is 106%; in the assay on OVCAR-3 ovarian it was 101%; in the assay on NCI/ADR-RES ovarian it was 108%; in the assay with T-47D breast, 90.7%; with MDA-MB-435 melanoma it was 103%; in the assay with MCF7 breast, 103%. For the same compound, the growth in the assay on HCT-116 colon was 95.3%; in the assay on KM12 colon, 106%.
Consider `CCCCCCCCCCCCCCCCC(=O)O.CCCCCCCCCCCCCCCCCC(=O)O.CCCCCCCCCCCCCCCCCC(=O)O.CCCCCCCCCCCCCCCCCC(=O)O.CCCCCCCCCCCCCCCCCC(=O)O.CO[CH-]OC12COC1CC(O)C1(C)C(O)C(OC(C)O)C3=C(C)C(OC(=O)C(O)C([NH-])c4ccccc4)CC(O)(C(OC(=O)c4ccccc4)C21)C3(C)C.[Cu+].[Zn].[Zn].[Zn].[Zn].[Zn]` (stereo unspecified), for which the growth in the assay with SR leukemia was 37.4%; in the assay with RPMI-8226 leukemia, 22.4%; with OVCAR-8 ovarian, 45.4%; in the assay on OVCAR-5 ovarian it was 24.9%; in the assay on OVCAR-4 ovarian, 40.1%; with SK-OV-3 ovarian, 39.4%. The growth was 33.4% with IGROV1 ovarian; 10.5% in the assay on HS 578T breast; 42.4% in the assay on NCI/ADR-RES ovarian; 45.9% in the assay with T-47D breast; 46.2% in the assay on BT-549 breast; 10.9% in the assay with MDA-MB-435 melanoma. Further, the growth in the assay on SW-620 colon was 44.7%; with MCF7 breast, 22.1%; with HCT-116 colon, 13.3%; in the assay with HCC-2998 colon, 21.6%; in the assay on KM12 colon, 19.9%.
Take `CC(C)(CNC1CCCCC1)OC(=O)c1ccccc1`: the growth with SR leukemia was 106%; in the assay with RPMI-8226 leukemia, 106%; in the assay with OVCAR-8 ovarian, 101%; in the assay on OVCAR-5 ovarian it was 114%; in the assay with OVCAR-4 ovarian, 110%; with SK-OV-3 ovarian, 106%. The growth was 106% with IGROV1 ovarian; 102% in the assay with OVCAR-3 ovarian; 103% in the assay on NCI/ADR-RES ovarian; 104% with T-47D breast; 99.7% in the assay on BT-549 breast; 107% in the assay with MDA-MB-435 melanoma. Also, the growth is 110% in the assay on SW-620 colon; 107% with MCF7 breast; 103% in the assay with HCT-116 colon; 111% with HCC-2998 colon; 102% with KM12 colon.
Turning to `CCCCCCCCCCCCCCCCCCOP(=O)(O)O`, the growth in the assay on SR leukemia is 103%; with RPMI-8226 leukemia, 100%; in the assay on OVCAR-8 ovarian it was 97.5%; in the assay on OVCAR-5 ovarian it was 103%; with OVCAR-4 ovarian, 117%; with SK-OV-3 ovarian it was 109%. Moreover, the growth with IGROV1 ovarian is 110%; in the assay on OVCAR-3 ovarian, 113%; in the assay on NCI/ADR-RES ovarian it was 108%; in the assay with T-47D breast, 106%; in the assay on BT-549 breast, 114%; in the assay on MDA-MB-435 melanoma it was 101%. In addition, the growth in the assay on SW-620 colon was 91.3%; in the assay on MCF7 breast, 101%; in the assay with HCT-116 colon it was 106%; in the assay with HCC-2998 colon, 108%; in the assay on KM12 colon, 110%.
`CC(O)CCC(C)[N+](=O)[O-]` (stereo unspecified): the growth in the assay on SR leukemia was 95.8%; with RPMI-8226 leukemia it was 101%; in the assay with OVCAR-8 ovarian, 104%; in the assay on OVCAR-5 ovarian it was 102%; with OVCAR-4 ovarian it was 103%; in the assay on SK-OV-3 ovarian, 101%. In addition, the growth was 105% in the assay on IGROV1 ovarian; 108% in the assay on OVCAR-3 ovarian; 111% in the assay with NCI/ADR-RES ovarian; 103% in the assay with T-47D breast; 106% in the assay with BT-549 breast; 104% with SW-620 colon. Further, the growth with MCF7 breast is 101%; in the assay with HCT-116 colon, 109%; in the assay on HCC-2998 colon, 126%; in the assay with KM12 colon, 103%.
On to `CNc1ccc(Nc2ccc(S(=O)(=O)O)cc2)c2c1C(=O)c1ccccc1C2=O`, for which the growth with SR leukemia was 99.7%; in the assay on RPMI-8226 leukemia, 107%; in the assay with OVCAR-8 ovarian, 101%; in the assay with OVCAR-5 ovarian, 98.7%; in the assay on OVCAR-4 ovarian, 109%; with SK-OV-3 ovarian, 117%. In addition, the growth with IGROV1 ovarian was 105%; with OVCAR-3 ovarian it was 121%; with NCI/ADR-RES ovarian, 108%; with T-47D breast it was 110%; in the assay on MDA-MB-435 melanoma, 95%; with SW-620 colon, 112%. For the same compound, the growth was 97% with MCF7 breast, 109% in the assay on HCT-116 colon, 112% in the assay with HCC-2998 colon and 108% with KM12 colon.
